The values below come from PubChem BioAssay AID651813 (National Center for Advancing Translational Sciences (NCATS), 2012).

The structures appear in SMILES notation. Out of some 2,100 compounds screened, about 1,100 (52%) were called active. Roughly 27% stayed inconclusive and do not appear here. The set was probably picked from earlier hits. The list shows a part of the results. Values without a mark were called inactive. Calls follow the shape of the dose curve; as a rule, active = well fitted inhibition curve with a large enough effect; inconclusive = small, poorly fitted or top-dose-only effect; inactive = no such curve, though single readings can be large or run the other way.
Potency is read from the fitted curve at half-maximal effect.

The target in the assay is DNA dC->dU-editing enzyme APOBEC-3G (Homo sapiens) (UniProt Q9HC16). In words: qHTS for inhibitors of Vif-A3G interactions: Cherry picks counterscreen.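 Also: hits raise yellow fluorescence by blocking Vif-driven A3G-eYFP degradation; nearly all actives have a fitted effect of over 70% in size.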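 As to max response: max response given as percent of control signal.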 Particulars: HeLa A3G-eYFP + Vif (tagged APOBEC3G with the HIV-1 protein that degrades it), eYFP fluorescence, 24 h. Put shortly: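 Readout is eYFP fluorescence (488 nm excitation, 500-530 nm emission) measured on Acumen Explorer after 24 h compound exposure, several concentrations, at 37 deg C. Cells: HeLa stably co-expressing Vif and C-terminally eYFP-tagged A3G; MG132 positive control.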
Chain of DNA dC->dU-editing enzyme APOBEC-3G (Homo sapiens) (Q9HC16 whole entry, looked up): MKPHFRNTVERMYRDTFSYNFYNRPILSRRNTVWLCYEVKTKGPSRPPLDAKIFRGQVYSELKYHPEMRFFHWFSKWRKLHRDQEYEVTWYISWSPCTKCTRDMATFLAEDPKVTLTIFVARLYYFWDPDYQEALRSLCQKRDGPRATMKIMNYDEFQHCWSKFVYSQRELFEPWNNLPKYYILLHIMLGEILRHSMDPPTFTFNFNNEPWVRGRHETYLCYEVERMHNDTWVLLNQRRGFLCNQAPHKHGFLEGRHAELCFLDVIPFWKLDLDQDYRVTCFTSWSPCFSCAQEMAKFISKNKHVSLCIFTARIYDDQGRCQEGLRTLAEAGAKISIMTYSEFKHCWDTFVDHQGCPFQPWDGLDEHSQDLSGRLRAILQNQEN
(In general: In qHTS, concentration-response curves come from the screen itself.)
Take `O=C(NCc1cccc(C(F)(F)F)c1)c1cccc2c1C(=O)c1ccc(N3CCC(Cc4ccccc4)CC3)cc1S2(=O)=O`: the Potency was 23.1 µM (active).
Consider `CCN(CC)c1ccc2cc(-c3nc4ccccc4n3C)c(=O)oc2c1`, for which the Potency was 1.3 µM (active).
Consider `Cc1cccc(C)c1NC(=S)NC(C)CCc1ccccc1` (configuration not stated), for which the max response was -1.19%.
For `CCCCOc1nc2ccccc2nc1NS(=O)(=O)c1ccc(F)cc1`, the max response was -6.51%.
`CC(C)c1ccc(C(=O)NCCCNC(=O)c2cnccn2)cc1`: the max response was 10.5%.
Consider `CO/N=C\CC(=O)Nc1ccc(Oc2ccccc2)cc1`, for which the Potency was 1.98 µM (active).
On to `N#CC(C#N)=C1C=C2C=C(N3CCOCC3)CCC2CC1` (configuration not stated), for which the max response is 51.3%.
Take `CN(C)c1ccc(C=C2SC(=S)NC2=O)cc1`: the Potency was 9.94 µM (active).
For the compound `Cc1c(C(=O)Nc2ccc(C(C)C)cc2)sc2nc3n(c(=O)c12)CCC3`, the max response was 6.74%.
Consider `O=C1N/C(=N\N=C\c2ccco2)SC1Cc1ccccc1[N+](=O)[O-]` (configuration not stated), for which the max response was -1.06%.
On to `CN(C)c1ccc(/C=C2\NC(=S)N(Cc3ccccc3)C2=O)cc1`, for which the Potency was 2.5 µM (active).
On the same count and under the same terms, then `CCN1/C(=C/c2cc[n+](C)cc2)C=Cc2cc(C)ccc21`, with 23.1 µM (active).
Turning to `O=C(Cn1ncc(Cl)c(Cl)c1=O)NC(=O)NC1CCCCC1`, the Potency is 14 µM (active).
In the case of `O=C(Nc1ccc([N+](=O)[O-])cc1)C(Cc1ccccc1)N1C(=O)c2cccc3cccc(c23)C1=O` (configuration not stated), the Potency is 8.86 µM (active).
For the compound `Cc1ccc(NC(=S)NC(=O)c2ccc(F)cc2)cc1S(=O)(=O)Nc1cccc(Cl)c1`, the max response is -21.2%.
In the case of `N#Cc1cc2ccccc2nc1SCc1ccccn1`, the Potency was 23.1 µM (active).
Regarding `COC(=O)c1ccc(Oc2cc(C)nc(SC)n2)cc1`, the Potency is 8.86 µM (active).
Take `O=C(O)c1ccc(N/N=C/C(Br)=C/c2ccccc2)cc1`: the max response is 24.8%.
On to `CCOC(=O)c1sc(NC(=S)NC(=O)c2ccco2)nc1C`, for which the max response is -15.3%.
As for `COCCNC(=S)N/N=C(\C)c1ccccc1O`, the max response was 6.88%.
As to `COc1ccc(OCCCC(=O)N2CCN(S(=O)(=O)c3cccc(F)c3)CC2)cc1`, the max response was 2.87%.
On to `CCCCCn1c(=O)[nH]c2cc(C(=O)Nc3cc(OC)cc(OC)c3)ccc2c1=O`, for which the max response was -23.9%.
`CCOc1cc(/C=C2\CCC/C(=C\c3cc(Cl)c(O)c(OCC)c3)C2=O)cc(Cl)c1O`: the Potency is 17.7 µM (active).
In the case of `CCc1sc(-c2cc3ccc(O)cc3oc2=O)nc1-c1ccc(C)cc1`, the Potency is 2.59 µM (active).
Consider `N#CC1=C(N)Oc2cc(N)ccc2C1c1cccc(Br)c1` (configuration not stated), for which the Potency was 0.627 µM (active).
As to `CCN1C/C(=C/c2cccc([N+](=O)[O-])c2)C(=O)/C(=C/c2cccc([N+](=O)[O-])c2)C1`, the Potency was 5.59 µM (active).
In the case of `O=[N+]([O-])c1cc(O)c2ncccc2c1`, the max response is -9.81%.
Consider `CCCNC(=O)c1ccccc1NC(=O)c1ccc2c(c1)NC(=O)C(C)S2` (configuration not stated), for which the Potency was 7.04 µM (active).
For the compound `O=C(COC(=O)C12CC3CC(CC(Cl)(C3)C1)C2)N1CCCCC1`, the max response is -19.2%.
`CCC(C)[C@H](NC(=O)N1CC(=O)Nc2ccccc21)C(=O)Nc1ccccc1C` (some centres not stated): the Potency was 9.94 µM (active).
Same read-out and setting: then `Cc1noc(C)c1COc1cccc(C(=O)OC(C)C(=O)Nc2ccc3c(c2)OCO3)c1` (configuration not stated), with 3.53 µM (active).
Regarding `CC(C)(C)c1ccc(Cn2c(=O)cnc3ccccc32)cc1`, the max response was 3.64%.
Take `COc1ccc(S(=O)(=O)NCc2ccccn2)cc1NC(=O)c1ccc(C)cc1`: the Potency is 11.2 µM (active).
As for `O=C1C=CC(O)(c2cc(=O)c3c(O)cc(O)cc3o2)C=C1`, the Potency was 7.9 µM (active).
In the case of `Cc1sc2ncnc(SCC(=O)NC(C)(C)C)c2c1C`, the max response is -17.9%.
Turning to `C[n+]1cc(C(=O)N2CCCCC2)ccc1/C=C/c1c[nH]c2ccccc12`, the Potency is 17.7 µM (active).
Same read-out and setting: with `CN(C)c1ccc2ccc3cccc4ccc1c2c34` the figure was 13 µM (active); with `O=c1c2cc3ccccc3n2cnn1Cc1ccccc1F`, 12.5 µM (active); with `O=[N+]([O-])c1ccc(/C=N/Nc2ccc3ccccc3c2)o1`, 4.98 µM (active).
Consider `Cc1ccc(/C=N/NC(=O)c2nc3nc(C)cc(C)n3n2)cc1`, for which the max response is -10.8%.
Regarding `N#Cc1c(C(F)(F)F)cc(-c2cccs2)nc1SCC(=O)Nc1ccc(Cl)cc1`, the Potency is 10.3 µM (active).
With `COc1ccc2nc(SCC(C)=O)c(C#N)cc2c1`, the Potency was 3.66 µM (active).
In the case of `COc1ccc(/C=C2\CN(Cc3ccccc3)C/C(=C\c3ccc(OC)c(O)c3)C2=O)cc1O`, the Potency is 6.27 µM (active).
Consider `COc1cc2c(c(OC)c1OC)-c1ccc(N(C)CC(OC)OC)c(=O)cc1[C@@H](NC(C)=O)CC2`, for which the Potency is 0.559 µM (active).
Still for that read-out and setting: then `Cc1cc(C)c2nc(SCC(=O)N3CC(=O)Nc4ccccc43)c(C#N)cc2c1`, with 1.4 µM (active); and `C(=Cc1c[nH]c2ccccc12)c1ccc2ccccc2n1`, with 20.6 µM (active).
Regarding `CCN(CC)c1ccc2cc(C(N)=O)c(=N)oc2c1`, the max response was 60.6%.
Turning to `O=[N+]([O-])c1ccccc1C=NNC(=S)NN=Cc1ccccc1[N+](=O)[O-]`, the Potency was 8.86 µM (active).
On to `COc1cc(OC)c(/C=C/c2ccc3ccccc3[n+]2C)c(OC)c1`, for which the Potency is 20.6 µM (active).
`Cc1ccc2nc(/C(C#N)=C\c3ccc(OC(=O)c4cccs4)cc3)[nH]c2c1`: the Potency was 11.2 µM (active).
As to `COc1ccc(C(=O)c2cc([N+](=O)[O-])ccc2N2CCCC2)cc1`, the Potency was 7.04 µM (active).
Consider `COc1cc2c(cc1OC)C(C)N(C(=O)c1cc(Cl)nc(Cl)c1)CC2` (configuration not stated), for which the Potency is 12.5 µM (active).
As to `CC(C)COc1ccc(C(=O)N/C(=C/c2cccc([N+](=O)[O-])c2)C(=O)O)cc1`, the max response was 13.2%.
In the case of `O=C(Nc1ccccc1OC(=O)c1ccccc1)c1ccccc1`, the Potency was 17.7 µM (active).
On the same count and under the same terms, then `CCCn1c(CN2CCN(C(=O)OCC)CC2)nc2cc(NC(=O)C(C)C)ccc21`, with 11.2 µM (active).
As to `CC#Cc1cc2c(cc1O)CCC1C2CCC2(C)C(O)CCC12` (configuration not stated), the Potency is 4.44 µM (active).
For `CCc1ccc2nc(SCC(=O)Nc3ccccc3N3CCOCC3)c(C#N)cc2c1`, the Potency was 1.64 µM (active).
With `CCc1cccc2c(C(O)c3c[nH]c4ccccc34)c[nH]c12` (configuration not stated), the Potency is 20.6 µM (active).
Take `N#Cc1c(C(F)(F)F)cc(-c2cccs2)nc1SCC(=O)Nc1cccc(C(F)(F)F)c1`: the Potency is 20.6 µM (active).
In the case of `c1ccc2[nH]c(NN=C3CCCCCC3)nc2c1`, the max response is 0.674%.
On to `C=CCN1C=CC(=CC=C(C#N)C#N)C=C1`, for which the Potency was 12.5 µM (active).
For `COc1ccc(NC(=O)C2Cc3c(-c4cccc(C(C)=O)c4)ccnc3O2)cn1` (configuration not stated), the Potency was 1.4 µM (active).
On to `COc1ccc2c(c1)N(C)/C(=C/c1cccc[n+]1C)S2`, for which the Potency was 17.7 µM (active).
Regarding `Cc1cc(NC(=O)COC(=O)c2ccc(S(=O)(=O)N3CCCc4ccccc43)cc2)no1`, the Potency is 4.44 µM (active).
For the compound `Cc1ccc(/C=N/NC(=O)c2ccc3ccccc3c2)s1`, the Potency was 1.58 µM (active).
For `C=C(C)CNC(=S)N/N=C1\CCCCc2ccccc21`, the max response is -14.6%.
For the compound `COc1cc2c(cc1OC)CN(C(=O)c1cc(=O)c3ccccc3o1)CC2`, the Potency is 15.8 µM (active).
As for `CCCN1CCc2c(sc(NC(=S)NC(=O)c3ccccc3)c2C#N)C1`, the Potency is 14.6 µM (active).
Regarding `CN(C)c1ccc(/C=C/c2cc[n+](C)cc2)cc1`, the Potency was 12.5 µM (active).
For the compound `CC(=O)Nc1sc(/C(C#N)=C\c2cccc(Cl)c2)nc1-c1ccc(C)cc1`, the Potency is 4.61 µM (active).
As for `O=C(CSc1ccccc1)Nc1nc2ccccc2[nH]1`, the Potency was 9.94 µM (active).
As for `Cn1ccnc1Sc1nc2ccccc2nc1NS(=O)(=O)c1ccccc1`, the max response is -7.62%.
Consider `CN(C)c1ccc(/C=C2\Oc3ccc(C#Cc4cccc(N)c4)cc3C2=O)cc1`, for which the Potency is 17.7 µM (active).
For `CN1CCc2c(sc(NC(=O)CSc3ccc(F)cc3)c2-c2nc3ccccc3s2)C1`, the Potency is 2.59 µM (active).
Consider `CN(C)c1ccc(/C=C/c2ccnc3ccc(I)cc23)cc1`, for which the Potency is 5.17 µM (active).
The same measure, in the same setting: then `CN(C)c1ccc(/C=C(\C#N)c2nc3ccccc3c(=O)[nH]2)cc1`, with 0.411 µM (active); and `CCCCNc1c(-c2ccc(SC3CCCCC3)cc2)nc2cnccn12`, with 2.23 µM (active).
The same measure, in the same setting: with `Cc1c(N2C(=O)/C(=C/c3ccc(N(C)C)cc3)N(C)C2=S)c(=O)n(-c2ccccc2)n1C` the figure was 20.6 µM (active).
For `Cc1cccc(C(=O)NC(=S)N2CCc3ccccc3C2)c1`, the max response was -2.8%.
On to `CN(/N=C/c1ccc(-c2ccc([N+](=O)[O-])cc2)o1)c1ccccc1`, for which the Potency is 1.16 µM (active).
`CN(C)c1ccc(/C=C/c2ccnc3ccc(N)cc23)cc1`: the Potency was 18.4 µM (active).
For `COc1ccc(/C=N/NC(=O)c2cc3c(OC)ccc(OC)c3[nH]2)cc1O`, the Potency was 4.44 µM (active).
With `Cc1ccc(Cc2c(C3CCCCC3)nc3ccc(C)cn23)cc1`, the max response was 27.2%.
Regarding `COc1ccc(-c2ccc3c(c2)S(=O)(=O)c2cccc(C(=O)NCCOc4ccccc4)c2C3=O)cc1OC`, the Potency was 14 µM (active).
On to `Cc1ccc(N=C2NC(=O)/C(=C/c3cn(C)c4ccccc34)S2)cc1C`, for which the Potency is 17.7 µM (active).
In the case of `Nc1[nH]c2cc([N+](=O)[O-])ccc2c1-c1ccccn1`, the Potency was 4.61 µM (active).
Consider `CC(=O)Nc1ccc(-c2ccnc3c2CC(C)(C(=O)NCc2ccco2)O3)cc1` (configuration not stated), for which the Potency is 7.04 µM (active).
As to `COc1ccc2nc(NC(=O)Nc3ccccc3OC)sc2c1`, the Potency is 4.44 µM (active).
In the case of `O=C(O)c1ccc(-c2ccc(/C=N/Nc3ccc([N+](=O)[O-])cc3)o2)cc1`, the Potency was 15.8 µM (active).
With `CC[n+]1ccc(/C=C/c2c[nH]c3ccccc23)cc1`, the Potency was 9.2 µM (active).
For the compound `CN(C)c1ccc(C2C=C(c3ccccc3)Nc3nnnn32)cc1` (configuration not stated), the Potency is 23.1 µM (active).
For `NC(=O)c1c(NC(=O)c2ccccc2)sc2c1CCN(Cc1ccccc1)C2`, the Potency is 15.8 µM (active).
